What follows are sequences tested on MILI (PIWIL2) piRISC loaded with L1MC piRNA (26 nt) (assay: pre-steady-state target cleavage rate (min^-1); guide: L1MC piRNA 5'p-UAACUAAAUACUAUGCAAGCUGUAGG; MIWI and MILI are mouse PIWI proteins and EfPiwi is from a freshwater sponge; tags in brackets are library labels; higher = faster piRNA-guided slicing of the target). Conditions: auxiliary factor: none (no GTSF1).
How it was run: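 In Cleave-'n-Seq, a transcribed, DNA-blocked target RNA library (0.1 nM) was combined with 1 nM active affinity-purified piRISC bearing one synthetic guide, with or without 500 nM GTSF1 partner protein. Reactions ran in HEPES–potassium acetate buffer at 33 °C for 0–8 or 0–960 min. Uncleaved targets were sequenced and normalised to depth and to weakly complementary targets, three trials were pooled, and k3 was capped at 0.0001 min^-1. The pre-steady-state cleavage rate was obtained by fitting a burst-and-steady-state model.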

pre-steady-state target cleavage rate, < 0.0001:
UCCUGGAUGUCGAACGUUUGUAUUUAGUAA
UCCUGGAUGUCGAACGAUAGUAUUUAAGUUA
UCCUGGAUGUCGAACGUAUGUACUUUAGUUA
UCCUGGAUGUCGAACCAUAGUAUUAGUUA
